IEC-6 tox-1: IEC-6 cytotoxicity, counter-screen for KLF5 inhibitors; 290,000 tested, 0.78% active; luminescence viability; inhibition, % at 5 µM; in the data active = inhibition above about 22%
CSC inhib: cancer stem cell inhibition | cancer stem cell-like cells viability, luminescence | AID 2717 | 300,000 tested, 1.1% active | inhibition, % at 7.5 µM; in the data active = inhibition above about 75%; inconclusive = no clear call, values can overlap the other calls; tested in HMLE shEcad cells
aSyn UTR inh: MLPCN primary screen, SNCA 5' untranslated region. alpha-synuclein 5'UTR reporter, inhibitor activity. inhibition, % (tested at 7.5 µM). 300,000 tested, 0.82% active; in the data active = inhibition above about 60%; inconclusive = no clear call, values can overlap the other calls;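 also: H4 neuroglioblastoma cells stably carrying SNCA 5'UTR luciferase fusion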
SKKanGAS inh: SKKanGAS growth inhibition | S. pyogenes SKKanGAS, kanamycin growth, BacTiter-Glo, 6 h | inhibition, % at 7.5 µM | 300,000 tested, 1.3% active;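 active = mean replicate score, as percent of positive control median, at least 50; inconclusive = mean below 50 but one replicate at or above 50; inactive = mean and every replicate below 50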;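 also: strain carries kanamycin resistance gene driven by streptokinase promoter and grows in 40 µg/ml kanamycin; loss of luminescence reflects streptokinase promoter inhibition or plain growth inhibition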
KLF5 inhibitor: kruppel-like factor 5 inhibition; DLD-1 KLF5 promoter-luciferase reporter, luminescence; inhibition, % at 5 µM; 290,000 tested, 0.23% active;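 active = inhibition above a per-plate limit of that plate's mean compound inhibition plus 3 SD, cut at about 60% in these data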;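 also: higher means less KLF5 promoter-driven luciferase light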
KLF5 confirm: KLF5 inhibition, confirmation assay; shares compounds with KLF5 inhibitor; 610 tested, 79% active; DLD-1 KLF5 promoter firefly luciferase reporter, luminescence; inhibition, % at 4 µM;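 active = inhibition above a set limit taken from the earlier primary screen, cut at about 63% in these data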
IEC-6 tox-2: kills rat IEC-6 cells in KLF5 counter-screen | shares compounds with KLF5 inhibitor | IEC-6 rat intestinal cells, viability luminescence | inhibition, % at 4 µM | 610 tested, 56% active | AID 1905; in the data active = inhibition above about 23%;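 also: cells exposed to compounds for 48 hours before viability read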
Each line names hits and unclear results; the compound was inactive in the other large screens (follow-up assays come after a bar, where shown). An excerpt weighted towards active compounds, which were near 3% of everything screened.

COc1cc(C(=O)c2cocc2C(=O)c2ccc3c(c2)OCO3)cc(OC)c1OC	IEC-6 tox-1 77, aSyn UTR inh 67, KLF5 inhibitor 63 | KLF5 confirm 76 | IEC-6 tox-2 54
CCOC(=O)c1c(-c2ccccc2)csc1NC(=O)CCN1C(=O)c2ccccc2C1=O	none
C=CCn1c(SCc2cc(C(C)=O)ccc2OCC)nc2ccccc2c1=O	IEC-6 tox-1 34, aSyn UTR inh 104, KLF5 inhibitor 65 | KLF5 confirm 79 | IEC-6 tox-2 64
COc1ccc(OC)c2[nH]c(=O)c(CCNC(=O)Cc3cccs3)cc12	none
CC1=Nc2cc(C(=O)NCCCOC(C)C)ccc2Sc2ccc(C)cc21	IEC-6 tox-1 84, aSyn UTR inh 77, KLF5 inhibitor 74 | KLF5 confirm 85 | IEC-6 tox-2 59
Cc1ccccc1-n1c(SCC(N)=O)nc2sc(-c3ccccc3)cc2c1=O	none
COc1ccc(OC)c(N/C=C/C(=O)c2ccccc2)c1	aSyn UTR inh 83, KLF5 inhibitor 70 | KLF5 confirm 76 | IEC-6 tox-2 inactive
COc1cc(CNc2ccc(S(N)(=O)=O)cc2)ccc1OCC(=O)NC1CCCCC1	KLF5 inhibitor 75 | KLF5 confirm inactive | IEC-6 tox-2 inactive
CC1CCN(c2ccc(-c3cccs3)nn2)CC1	aSyn UTR inh 102, KLF5 inhibitor 98 | KLF5 confirm 86 | IEC-6 tox-2 inactive
c1ccc(-c2nnsc2-c2ccccc2)cc1	none (no result: CSC inhib)
Cc1ccc(Cl)cc1N1CCN(C(=O)Cn2ncn3cccc3c2=O)CC1	none
Cc1nc(-c2ccc(NC(=O)c3ccco3)cc2)cs1	CSC inhib inconclusive, aSyn UTR inh inconclusive, KLF5 inhibitor 87 | KLF5 confirm 78 | IEC-6 tox-2 inactive
CC(C)(C)C(=O)N1CCN(c2ccc(NC(=O)c3ccco3)cc2)CC1	none (no result: CSC inhib)
O=C(Nc1nncs1)c1cc2c(s1)CCC2	none
CN(C)CCNC(=O)c1nn(C)c2c1CCc1ccccc1-2	none
COc1cccc(/C=N/Nc2nccnc2Cl)c1O	aSyn UTR inh 90, KLF5 inhibitor 104 (no result: CSC inhib) | KLF5 confirm 90 | IEC-6 tox-2 inactive
Cc1ccc(S(=O)(=O)NCC(=O)OC(C)C(=O)NC(=O)NC2CCCCC2)cc1C (stereo not given)	none (no result: IEC-6 tox-1, aSyn UTR inh, SKKanGAS inh, KLF5 inhibitor)
Cc1[nH]c(C)c(S(=O)(=O)N2CCN(c3ccccc3F)CC2)c1C(=O)N1CCCCC1	none
c1cn2c(NC3CCCC3)c(-c3ccc(N4CCOCC4)cc3)nc2cn1	none (no result: IEC-6 tox-1, KLF5 inhibitor)
C/C(=N\OCc1cccc(C(=O)O)c1)c1ccc(Cl)cc1	aSyn UTR inh 104, KLF5 inhibitor 64 | KLF5 confirm inactive | IEC-6 tox-2 inactive
CC(=O)N(Cc1ccc(F)cc1)C1=C(NCCc2ccccc2)C(=O)c2ccccc2C1=O	IEC-6 tox-1 54, aSyn UTR inh 70, KLF5 inhibitor 79 | KLF5 confirm inactive | IEC-6 tox-2 inactive
Oc1ccc(-c2nc(-c3ccc(O)c(O)c3)cs2)cc1	KLF5 inhibitor 69 | KLF5 confirm inactive | IEC-6 tox-2 inactive
Cc1c(/C(O)=C2/C(=O)C(=O)N(CCN3CCOCC3)C2c2ccccn2)cnn1-c1ccccc1 (stereo not given)	KLF5 inhibitor 69 | KLF5 confirm inactive | IEC-6 tox-2 inactive
CCCCC(CC)COC(=O)CCCCC(=O)OCC(CC)CCCC (stereo not given)	none (no result: IEC-6 tox-1, aSyn UTR inh, SKKanGAS inh, KLF5 inhibitor)
CC(C)(CC(=O)O)CC(=O)Nc1cc(C(F)(F)F)cc(C(F)(F)F)c1	none
Cc1cccc(OCCn2c(=S)[nH]c3ccccc32)c1	none
COc1ccc(C(=O)Nc2nc3ccccc3s2)c(OC)c1	aSyn UTR inh 79, SKKanGAS inh 53, KLF5 inhibitor 101 | KLF5 confirm 80 | IEC-6 tox-2 inactive
CC(C)(C)c1ccc(C(=O)NCCOc2ccccc2F)cc1	aSyn UTR inh 77, KLF5 inhibitor 65 | KLF5 confirm inactive | IEC-6 tox-2 inactive
Cc1cccc(C)c1NC(=O)CNC(=O)c1cn(-c2ccccc2)nc1-c1ccccc1	none
O=C(Nc1nccs1)c1cc2c(s1)CCCCC2	aSyn UTR inh 72, SKKanGAS inh 77, KLF5 inhibitor 75 | KLF5 confirm 70 | IEC-6 tox-2 inactive
Cc1conc1NC(c1cccs1)c1ccc2cccnc2c1O (stereo not given)	CSC inhib 101, aSyn UTR inh 66, SKKanGAS inh 100, KLF5 inhibitor 70 | KLF5 confirm inactive | IEC-6 tox-2 inactive
CN1CCc2c(sc(NC(=O)c3ccc(S(=O)(=O)N4CCCC4)cc3)c2C(N)=O)C1	none
Cc1nc(-c2ccc(C(=O)Nc3ccccc3F)cc2)cs1	aSyn UTR inh 92, KLF5 inhibitor 71 | KLF5 confirm inactive | IEC-6 tox-2 inactive
O=C1c2cccc3cc([N+](=O)[O-])cc(c23)C(=O)N1CCN1CCCC1	IEC-6 tox-1 100, aSyn UTR inh 98 (no result: CSC inhib) | KLF5 confirm inactive | IEC-6 tox-2 98
CN(C)c1ccc(/C=C/c2nc3ccccc3c(=O)[nH]2)cc1	CSC inhib 84, aSyn UTR inh 87, KLF5 inhibitor 99 | KLF5 confirm 94 | IEC-6 tox-2 inactive
Oc1ccc(CN2CCc3ccccc3C2)c2cccnc12	aSyn UTR inh 103, SKKanGAS inh 83, KLF5 inhibitor 71 | KLF5 confirm 63 | IEC-6 tox-2 inactive
COc1ccc(OC)c(Nc2nc(=O)c3cccnc3s2)c1	KLF5 inhibitor 75 (no result: CSC inhib, aSyn UTR inh, SKKanGAS inh) | KLF5 confirm 65 | IEC-6 tox-2 inactive
Cc1cc(/C=N/Nc2ncnc(N)c2[N+](=O)[O-])c(C)n1-c1ccccc1	aSyn UTR inh 95, KLF5 inhibitor 67 | KLF5 confirm 97 | IEC-6 tox-2 inactive
CCOc1cc(Br)cc(/C=N/NC(=O)c2cccnc2)c1O	SKKanGAS inh 55, KLF5 inhibitor 100 | KLF5 confirm 94 | IEC-6 tox-2 inactive
O=C(CSc1nc(=O)n2ccccc2n1)N1CCCCCC1	none (no result: IEC-6 tox-1, CSC inhib, KLF5 inhibitor)
O=c1[nH]c(SCc2ccc(F)cc2Cl)nc2ccccc12	none
CCCC1=Nc2cc(C(=O)NCCCOC(C)C)ccc2Sc2ccccc21	KLF5 inhibitor 62 | KLF5 confirm inactive | IEC-6 tox-2 inactive
Oc1c(Br)cc(Br)cc1/C=N/Nc1ccc(Cl)nn1	CSC inhib 100, aSyn UTR inh 97, SKKanGAS inh 84, KLF5 inhibitor 102 | KLF5 confirm inactive | IEC-6 tox-2 inactive
CCOC(=O)C1CCCN(C2=C(NS(=O)(=O)c3ccc(Br)cc3)C(=O)c3ccccc3C2=O)C1 (stereo not given)	none
O=C(NCc1nc(-c2ccc(C(F)(F)F)cc2)no1)Nc1ccc(F)cc1F	none
O=C(CN1C(=O)NC2(CCCC2)C1=O)Nc1ccccc1F	KLF5 inhibitor 109 | KLF5 confirm inactive | IEC-6 tox-2 inactive
C/C=C/COC(=O)c1[nH]c2c(c1C)C(=O)CC(c1ccco1)C2 (stereo not given)	IEC-6 tox-1 83, aSyn UTR inh 67, KLF5 inhibitor 83 | KLF5 confirm 89 | IEC-6 tox-2 57
COc1ccc(-c2csc(NC(CO)c3nc4ccccc4n3Cc3ccc(C)cc3)n2)cc1 (stereo not given)	none (no result: IEC-6 tox-1, KLF5 inhibitor)
CC(C)(C)c1ccc(C(=O)Nc2sc3c(c2C(=O)O)CCC3)cc1	aSyn UTR inh 95, KLF5 inhibitor 78 | KLF5 confirm 75 | IEC-6 tox-2 inactive
